Among all 47,000 compounds or so, about 1,400 (3%) were called active. The list comes from a sample in which actives are over-represented; it also holds similar structures and randomly drawn compounds. A number with no mark means an inactive call. Cut-off read from the data, not from the text of the source: active = inhibition above about 30%; inactive = the rest.
The compounds below were run against Ubiquitin carboxyl-terminal hydrolase 28 (Homo sapiens) (UniProt Q96RU2) (assay: inhibitors of human USP28 deubiquitinase (AID 1645857)). Conditions: purified USP28, Ub-rhodamine cleavage fluorescence, 30 min; at 25 µM; active compounds read high.
Ubiquitin carboxyl-terminal hydrolase 28 (Homo sapiens), sequence (Q96RU2 whole entry, looked up): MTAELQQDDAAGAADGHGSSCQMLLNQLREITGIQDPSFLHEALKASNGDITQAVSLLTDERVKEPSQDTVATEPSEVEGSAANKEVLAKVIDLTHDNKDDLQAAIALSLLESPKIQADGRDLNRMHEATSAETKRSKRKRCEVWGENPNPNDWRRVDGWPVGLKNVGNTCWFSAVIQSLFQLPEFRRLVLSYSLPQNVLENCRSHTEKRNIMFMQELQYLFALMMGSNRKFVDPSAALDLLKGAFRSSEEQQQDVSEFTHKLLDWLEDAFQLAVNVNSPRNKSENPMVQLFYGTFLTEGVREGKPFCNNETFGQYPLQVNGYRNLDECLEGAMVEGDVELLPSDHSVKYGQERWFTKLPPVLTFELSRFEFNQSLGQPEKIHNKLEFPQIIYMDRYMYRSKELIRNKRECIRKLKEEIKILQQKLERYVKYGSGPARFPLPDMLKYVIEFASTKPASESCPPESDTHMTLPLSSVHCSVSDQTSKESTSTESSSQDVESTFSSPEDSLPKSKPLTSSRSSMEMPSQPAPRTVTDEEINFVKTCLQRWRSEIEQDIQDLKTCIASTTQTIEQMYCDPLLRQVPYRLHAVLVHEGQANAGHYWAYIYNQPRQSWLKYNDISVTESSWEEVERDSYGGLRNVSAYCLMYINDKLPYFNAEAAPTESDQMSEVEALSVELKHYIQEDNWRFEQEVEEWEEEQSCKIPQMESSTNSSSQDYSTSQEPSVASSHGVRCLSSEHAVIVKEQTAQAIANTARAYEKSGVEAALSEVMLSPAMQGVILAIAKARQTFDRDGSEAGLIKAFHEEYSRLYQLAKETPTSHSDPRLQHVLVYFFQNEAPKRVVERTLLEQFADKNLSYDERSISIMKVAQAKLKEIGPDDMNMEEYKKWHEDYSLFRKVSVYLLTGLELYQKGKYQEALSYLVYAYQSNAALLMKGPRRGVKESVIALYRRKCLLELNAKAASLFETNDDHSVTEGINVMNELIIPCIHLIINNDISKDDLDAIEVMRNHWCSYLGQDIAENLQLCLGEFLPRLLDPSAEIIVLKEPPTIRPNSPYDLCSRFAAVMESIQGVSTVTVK

SMILES | inhibition
Cc1ccc(C(=O)Nc2cccc3c2CCCC3)cc1C | 1.01%
Cc1[nH]c(C(=O)N2CCCC(C(=O)NCc3cccnc3)C2)c(C)c1C (centres undefined) | -6.57%
CCOC(=O)c1ccc(NC(=O)CSc2nnc(CNC(=O)c3ccc(OC)cc3)n2C)cc1 | -5.59%
O[C@@H]1C[C@H]2CN(Cc3ccc(F)cc3)[C@H](Cc3ccccc3)CN2C1 | 2.96%
CCCN(CCC)CCNS(=O)(=O)c1ccc2c(c1)NC(=O)CCS2 | -7.06%
O=C1COc2ccccc2N1Cc1noc(-c2ccccc2)n1 | 72.3% (active)
CC1CCC/C=C/C=C/C(=O)CC(O)C/C=C\C=C\C(O)C/C=C/C=C\C(=O)O1 (centres undefined) | 2.22%
COc1ccc(-c2cnc(SCCNC(=O)c3cccc(F)c3)[nH]2)cc1 | 12.3%
COc1ccc(S(=O)(=O)c2cnc3cc(OC)c(OC)cc3c2N2CCOCC2)cc1 | 3.3%
CCCc1nc2sc3c(N4CCC(C)CC4)ncnc3c2c2c1CCC2 | 2.73%
O=C(NC1CCCC1)c1ccccc1N1C(=O)[C@@H]2Cc3c([nH]c4ccccc34)C(c3ccc(F)cc3)N2C1=O (some centres undefined) | -2.2%
COc1cc(Cn2cnc3c([nH]c4ccc(Br)cc43)c2=O)cc(OC)c1 | 43.8% (active)
O=C(Cn1c(=O)n(Cc2ccc3c(c2)OCO3)c(=O)c2ccccc21)NCc1ccco1 | 26.3%
CC(C)(C)C(=O)OCc1noc(-c2ccccc2)n1 | 7.9%
O=C(/C=C/c1ccc(Cl)cc1)Nc1ccc2c(c1)OCCO2 | 35.4% (active)
CCOC(=O)c1cnn(-c2ccc(C(=O)Nc3ccc(C(C)=O)cc3)cn2)c1N | -5.3%
CCC(=O)Nc1ccccc1SCC(=O)N1c2ccccc2CC1C (centres undefined) | 10.9%
CSc1ccccc1NC(=O)c1ccc(N2CCCC2)nn1 | 3.05%
Cn1c(N2CCN(C(=O)c3cccc(Cl)c3)CC2)cc(=O)n(C)c1=O | -5.96%
CC(C)C(=O)N1c2ncnn2C(c2ccc(Cl)cc2)CC1c1ccccc1 (centres undefined) | -5.15%
COc1ccc(NC(=O)c2cc(=O)[nH]c3ccccc23)cc1S(=O)(=O)N1CCOCC1 | -0.445%
Cn1nc(C2CCCN(Cc3cc(F)cc(F)c3)C2)c2nccnc21 (centres undefined) | -9.38%
Cc1noc(-c2cccn(Cc3cc(F)ccc3F)c2=O)n1 | 29%
CCC(C)[C@H](NS(=O)(=O)c1ccc(C)cc1)C(=O)N1CCC(C(=O)N[C@H](Cc2c[nH]c3ccccc23)C(=O)O)CC1 (some centres undefined) | -2.54%
CSc1nc2c(c(Nc3ccc(C(C)=O)cc3)n1)CCC2 | 53.2% (active)
Cc1ccc(N2CCCS2(=O)=O)cc1NC(=O)Cc1ccc(Cl)cc1 | 33.1% (active)
COc1ccc2c(c1)OC[C@@H](Cc1ccccc1)N(Cc1ccncc1)[C@H]2C | 8.99%

SMILES | inhibition
CC(NS(=O)(=O)c1ccc2c(c1)SCC(=O)N2)c1ccccc1 (centres undefined) | 13%
Cc1ccc(Nc2nc(O)c(CC(=O)Nc3ccc(C(C)C)cc3)s2)cc1C | -1.13%
CCc1nc(SCC(=O)Nc2cccc3ccccc23)c2oc3ccccc3c2n1 | 2.85%
CC(C)(C)c1ccc(C(=O)Nc2cccc(-c3nc4ncccc4o3)c2)cc1 | 2.33%
Cc1c(Cl)cccc1NC(=O)C[n+]1cc(-c2ccc(Cl)cc2)n2c1CCC2 | 10.7%
Cc1cc(NC(=O)COC(=O)c2cccc(C)c2O)ccc1Br | 5.74%
COc1ccccc1CNC(=O)c1nc(N2CCSCC2)c2cn(C)nc2n1 | 32.8% (active)
CC(=O)C[n+]1cc(-c2ccc(C)cc2)n2c1CCC2 | -0.406%
CCCCCCCCCCC(C)C1CC(=O)NC(C(C)O)C(=O)NC(C)C(=O)NC(C)C(=O)NC(CCC(N)=O)C(=O)NC(Cc2ccc(O)cc2)C(=O)NC(C(C)CC)C(=O)O1 (centres undefined) | -4.03%
N#CC1=C(N)Oc2nc[nH]c(=O)c2C1c1cccc(F)c1 (centres undefined) | -2.3%
O=C(Cn1cnc2ccccc21)N1CCCc2ccccc21 | 15.3%
COc1ccc(CC(=O)Nc2ccc3c(c2)CN(C(=O)c2ccco2)CC3)cc1 | 23.1%
O=C(NCc1ccccc1)c1noc2c1CCc1sccc1-2 | 0.0745%
COc1ccccc1NC(=O)C1=C(C)Nc2ncnn2C1c1ccc(C)o1 (centres undefined) | 1.41%
O=C(Nc1nnc(-c2cccc([N+](=O)[O-])c2)o1)C1CCN(S(=O)(=O)c2ccc3c(c2)CCC3)CC1 | 46.2% (active)
O=C(c1ccccn1)N1CCn2nc(-c3ccc4ccccc4c3)cc2C1 | 1.7%
NC(=O)c1c(NC(=O)/C=C/C(=O)O)sc2c1CCCCCC2 | -7.88%
CC1CCc2c(cnc3c(C(=O)NCc4cccnc4)cnn23)C1 (centres undefined) | -1.11%
Cc1ccc(S(=O)(=O)NCC(c2ccc3c(c2)CCN3C)N2CCCC2)c(C)c1 (centres undefined) | -0.036%
Cn1nc(C2CCN(Cc3ccc4c(c3)CC(C)(C)O4)CC2)c2nccnc21 | -6.5%
COc1cc(OC)cc(C(=O)Nc2ccc(S(=O)(=O)Nc3cc(C)on3)cc2)c1 | 12.8%
CCOc1ccc(Nc2nc(O)c(CC(=O)Nc3cccc(C)c3)s2)cc1 | 27.4%
CC(C)NC(=O)c1nc(Cn2c(C(F)F)nc3ccccc32)no1 | 5.94%
CN1CC(=O)N(C2CCCNC2)Cc2c(NC3CCc4ccccc43)ncnc21 (centres undefined) | 90.6% (active)
COc1cc(-c2nnc(SCC(=O)Nc3ccc(Br)cc3)n2CCc2ccccc2)cc(OC)c1OC | -5.36%
COC(=O)c1ccc(C2Oc3ccccc3CN2c2ccccc2Cl)cc1 (centres undefined) | 34.3% (active)
Cc1nc2ccccc2c(=O)n1CC(=O)N1CCCc2ccccc21 | 6.83%

SMILES | inhibition
CC(=O)N1CCc2cc(S(=O)(=O)NCC(=O)NCc3ccc4c(c3)OCO4)ccc21 | -1.7%
CC(C)=CCc1cc(O)ccc1O | -0.0939%
CC(=O)c1ccc(NC(=O)CCCn2nc([N+](=O)[O-])cc2C)cc1 | 9.41%
COc1ccc(CCNC(=O)c2ccc3ccccc3c2)cc1OC | 54.7% (active)
COc1ccc(C(=O)N2CCCN(c3ncccc3-c3nc(C)no3)CC2)cc1 | 5.18%
O=C1COC2(CCN(c3ncccn3)CC2)CN1Cc1cccc(F)c1 | -14.6%
Cc1cccc(NC(=O)Nc2ccc3c(c2)N(S(=O)(=O)c2ccccc2)CC3)c1C | -0.657%
Clc1cc2nc(N3CCN(c4ccccn4)CC3)c3nncn3c2cc1Cl | 36.5% (active)
CCN1CCC2(CC1)OC(=O)C(C)=C2C(=O)NCc1ccccc1OC | -9.74%
CN(c1ccccc1)c1nc(=O)n(CC(=O)Nc2ccc3c(c2)OCCO3)c2ccccc12 | 41.9% (active)
CC1CCCCN1Cc1nc2c([nH]1)c(=O)n(C)c(=O)n2C (centres undefined) | -0.186%
COc1ccccc1CCNC(=O)CCc1c(C)c2ccc(O)c(C)c2oc1=O | 2.41%
c1ccc(-c2csc3ncnc(NC4CCCc5ccccc54)c23)cc1 (centres undefined) | -4.83%
CC(C)CN1C[C@@]23CN(C(=O)NCCc4ccc(F)cc4)C[C@@H](C[C@@H]2S1(=O)=O)O3 | 32.3% (active)
CC(C)(C)C(=O)Nc1ccc(C(=O)Nc2ccc(O)cc2C(=O)O)cc1 | 13.9%
COc1cc(NC(=O)c2noc3c2CCc2sccc2-3)cc(OC)c1 | 43.6% (active)
CC1(C(=O)NC2CCCCCC2)Cn2c(nc3ccccc32)C(=O)N1CCc1ccccc1 (centres undefined) | -1.29%
O=C(c1ccc[nH]1)N1CCCn2c(nc(Cn3ccnc3)cc2=O)C1 | 12.3%
CC(=O)c1ccc(N2CCN(CC(=O)c3c(N)n(Cc4ccccc4)c(=O)n(C)c3=O)CC2)cc1 | -11.8%
Cc1cc(C)n2nc(C(=O)N(C)C(c3ccccc3)c3ccccc3)nc2n1 | 5.86%
Cc1ccc(C)c(CSc2nc(-c3ccco3)nc3c2c(=O)n(C)c(=O)n3C)c1 | -10.3%
N#Cc1ccc(NC(=O)Nc2cccn(Cc3ccccc3F)c2=O)cc1 | 86.6% (active)
CCCc1cc(=O)[nH]c(N2CCN(c3ccc(Cl)cc3)CC2)n1 | 0.253%
COc1ccc(C(C)=O)cc1CSc1nnc(-c2ccccc2OC)n1CCc1ccccc1 | 5.07%
Cc1nc(SCC#N)c2oc3ccccc3c2n1 | -1.32%

From PubChem BioAssay AID1645857 (Buhrlage Lab, Dana-Farber Cancer Institute and Novartis …, 2021)
